This is part of a sample that, as a whole, favours compounds with a hit. Of some 83,000 tested, about 20% had one in any assay.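 Growth was measured after 48 h exposure to one concentration of compound in 96-well plates. Values under 10 count as active.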 Values without a mark were called inactive. Calls of active or inactive are those of the source.
Assays:
Assay in all cases: NCI-60 one-dose screen, 48 h (100 = growth as untreated, 0 = no growth, -100 = all killed)
Settings in all cases: 10 µM unless noted
[1] = tested on: SK-MEL-2 melanoma
[2] = tested on: EKVX NSCLC
[3] = tested on: UO-31 renal
[4] = tested on: TK-10 renal
[5] = tested on: ACHN renal
[6] = tested on: CAKI-1 renal
[7] = tested on: A498 renal
[8] = tested on: CCRF-CEM leukemia
[9] = tested on: MOLT-4 leukemia
[10] = tested on: SN12C renal

## CC(=O)OC[C@]12CC[C@@H](/C(C)=N/O)[C@@H]1[C@H]1CC[C@@H]3[C@@]4(C)CCCNC(C)(C)[C@@H]4CC[C@@]3(C)[C@]1(C)CC2
[1]
  growth: 94.5%
[2]
  growth: 84.6%
[3]
  growth: 61.2%
[4]
  growth: 82.4%
[5]
  growth: 88%
[6]
  growth: 36.7%
[7]
  growth: 59.3%
[8]
  growth: 52.1%
[9]
  growth: 35.6%

## O=C1/C(=C\c2ccc(Br)o2)SC(=S)N1CCc1ccc(O)cc1
[1]
  growth: 103%
[2]
  growth: 81.4%
[3]
  growth: -48.4% (active)
[4]
  growth: 92.8%
[5]
  growth: 49.8%
[6]
  growth: 27.8%
[7]
  growth: 108%
[8]
  growth: 21.8%
[9]
  growth: 64.3%

## C#CCC(C)(O)/C=C/C1=C(C)CCCC1(C)C (stereo not given)
[1]
  growth: 97.4%
[2]
  growth: 95.8%
[3]
  growth: 91.3%
[4]
  growth: 96.7%
[5]
  growth: 97.3%
[6]
  growth: 92.4%
[7]
  growth: 91.3%
[8]
  growth: 101%
[9]
  growth: 101%

## O=C(O)c1cccc2c1C(=O)N(c1ccc3c(c1)Cc1ccccc1-3)C2=O
[1]
  growth: 99%
[2]
  growth: 111%
[3]
  growth: 85.6%
[4]
  growth: 100%
[5]
  growth: 113%
[6]
  growth: 109%
[7]
  growth: 104%
[8]
  growth: 104%
[9]
  growth: 101%

## COc1cc2nc(Cl)nc(Nc3cccc(C(=O)/C=C/c4ccc(Br)cc4)c3)c2cc1OC
[1]
  growth: 92.4%
[2]
  growth: 81.3%
[3]
  growth: 60.8%
[4]
  growth: 172%
[5]
  growth: 78.3%
[6]
  growth: 72.8%
[7]
  growth: 85.4%
[8]
  growth: 31.3%
[9]
  growth: 37.1%

## Cn1cc(-c2nc(-c3c[nH]c4ncccc34)cs2)c2cc(Cl)ccc21
[1]
  growth: 60.4%
[2]
  growth: 41.8%
[10]
  growth: 54%
[4]
  growth: 43.1%
[5]
  growth: 30%
[6]
  growth: 36.5%
[7]
  growth: 74.7%
[8]
  growth: 33.8%
[9]
  growth: 37.9%

## C[Si](C)(C)Cc1ccccc1
[1]
  growth: 163%
[2]
  growth: 110%
[3]
  growth: 95.9%
[4]
  growth: 122%
[5]
  growth: 106%
[6]
  growth: 98.5%
[7]
  growth: 164%
[8]
  growth: -49.7% (active)
[9]
  growth: 118%

## COC(=O)[C@]12CC[C@@H](C(=O)/C=C/c3cccnc3)[C@@H]1[C@H]1CC[C@@H]3[C@@]4(C)C/C(=C/c5cccnc5)C(=O)C(C)(C)[C@@H]4CC[C@@]3(C)[C@]1(C)CC2
[1]
  growth: -61.1% (active)
[2]
  growth: -76.3% (active)
[3]
  growth: -100% (active)
[4]
  growth: -60.5% (active)
[5]
  growth: -100% (active)
[6]
  growth: -78.7% (active)
[7]
  growth: -91.2% (active)
[8]
  growth: 0.953% (active)
[9]
  growth: -31.3% (active)

## COc1cc2c(cc1-c1c(C)noc1C)ncc1nc(C3CCC(F)(F)CC3)n([C@@H](C)COC(F)F)c12
[1]
  growth: 71.4%
[2]
  growth: 43.4%
[3]
  growth: 3.65% (active)
[4]
  growth: 27.1%
[5]
  growth: 36.5%
[6]
  growth: 24.3%
[7]
  growth: -12.5% (active)
[8]
  growth: 50.8%
[9]
  growth: 41.4%

## COc1cc2c3c(c4c5ccccc5[nH]c4c2c(OC)c1OC)C(=O)N(O)C3=O
[1]
  growth: 85.6%
[2]
  growth: 97.1%
[3]
  growth: 10%
[4]
  growth: 80.1%
[5]
  growth: 20.6%
[6]
  growth: 36%
[7]
  growth: -16.8% (active)
[8]
  growth: 18%
[9]
  growth: 1.38% (active)

## COc1ccc2c(c1)c(-c1nc(-c3c[nH]c4ncccc34)cs1)cn2C
[1]
  growth: 60.9%
[2]
  growth: 29.3%
[10]
  growth: 74.5%
[4]
  growth: 60.3%
[5]
  growth: 53.2%
[6]
  growth: 55.1%
[7]
  growth: 60.1%
[8]
  growth: 51.7%
[9]
  growth: 54.5%

## OCC(CO)(CCl)CCl
[1]
  growth: 87.8%
[2]
  growth: 104%
[3]
  growth: 104%
[4]
  growth: 95%
[5]
  growth: 104%
[6]
  growth: 95%
[7]
  growth: 111%
[8]
  growth: 90.4%
[9]
  growth: 91.1%

## CC1(C)C(=O)/C(=C\c2ccccn2)C[C@]2(C)[C@H]3CC[C@@H]4[C@@H](C(=O)/C=C/c5ccccn5)CC[C@@]4(C)[C@]3(C)CC[C@@H]12
[1]
  growth: -25.6% (active)
[2]
  growth: -16.4% (active)
[3]
  growth: -99.6% (active)
[4]
  growth: -21.7% (active)
[5]
  growth: -89% (active)
[6]
  growth: -20.3% (active)
[7]
  growth: -80.6% (active)
[8]
  growth: 6.8% (active)
[9]
  growth: 7.28% (active)

## NC1=C(C/C(N)=N\O)C(c2ccccc2Cl)c2c(ccc3ccccc23)O1 (stereo not given)
[1]
  growth: 90.4%
[2]
  growth: 80.9%
[3]
  growth: 58.6%
[4]
  growth: 180%
[5]
  growth: 83%
[6]
  growth: 49.5%
[7]
  growth: 96.8%
[8]
  growth: 79.8%
[9]
  growth: 76%

## CC(=O)N1N=C(c2ccc(C)cc2)CC1c1ccc(Oc2ccc(Br)cc2)cc1 (stereo not given)
[1]
  growth: 106%
[2]
  growth: 83.1%
[3]
  growth: 39.2%
[4]
  growth: 71.1%
[5]
  growth: 99.5%
[6]
  growth: 74.6%
[8]
  growth: 93.2%

## Cn1cc(-c2csc(-c3cn(C(=O)OC(C)(C)C)c4ccc(Br)cc34)n2)c2cccnc21
[1]
  growth: 91.5%
[2]
  growth: 79.2%
[3]
  growth: 82.4%
[4]
  growth: 92.5%
[5]
  growth: 48.8%
[6]
  growth: 79.3%
[7]
  growth: 96.3%
[8]
  growth: 71%
[9]
  growth: 97.4%

## O=C(NO)c1ccc(Cn2c(=O)n(-c3ccccc3)c(=O)c3ccccc32)cc1
[1]
  growth: 5.92% (active)
[2]
  growth: 21.6%
[3]
  growth: 50.5%
[4]
  growth: 28.1%
[5]
  growth: 55.7%
[6]
  growth: 56.9%
[7]
  growth: -10.7% (active)
[8]
  growth: 2% (active)
[9]
  growth: -2.07% (active)

## Cc1ccc2[nH]cc(-c3nc(-c4cn(C)c5ncccc45)cs3)c2c1
[1]
  growth: 89.4%
[2]
  growth: 59.5%
[10]
  growth: 87.8%
[4]
  growth: 95%
[5]
  growth: 79.6%
[6]
  growth: 77.9%
[7]
  growth: 72.2%
[8]
  growth: 58.5%
[9]
  growth: 53.3%

## Cn1cc(-c2csc(-c3cn(CCCN4CCCCC4)c4ccccc34)n2)c2cccnc21
[1]
  growth: 101%
[2]
  growth: 70.8%
[10]
  growth: -70.9% (active)
[3]
  growth: -90.2% (active)
[4]
  growth: -84.3% (active)
[5]
  growth: -97.4% (active)
[7]
  growth: 82.6%
[8]
  growth: -27.9% (active)
[9]
  growth: -50.5% (active)

## Cn1cc(-c2nc(-c3c[nH]c4ncccc34)cs2)c2cc(Br)ccc21
[1]
  growth: 77.6%
[2]
  growth: 75.2%
[10]
  growth: 87.1%
[4]
  growth: 63.5%
[5]
  growth: 58.7%
[6]
  growth: 78%
[7]
  growth: 68.4%
[8]
  growth: 58.9%
[9]
  growth: 69.1%

## COc1ccc(-c2c(-c3nc4ccc(N5CCOCC5)cc4[nH]3)[nH]c(C)c2C(C)=O)cc1
[1]
  growth: 77.1%
[2]
  growth: 42.1%
[3]
  growth: 13.8%
[4]
  growth: -4.3% (active)
[5]
  growth: 34.2%
[6]
  growth: 16.9%
[7]
  growth: 27.2%
[8]
  growth: 43.4%
[9]
  growth: 51.9%

## CCCC1CCCCN1C(=O)OCC(C)C (stereo not given)
[1]
  growth: 108%
[2]
  growth: 104%
[3]
  growth: 74.5%
[4]
  growth: 107%
[5]
  growth: 100%
[6]
  growth: 90.2%
[7]
  growth: 108%
[8]
  growth: 96.3%
[9]
  growth: 95.3%

## Cn1cc(-c2csc(-c3cn(C(=O)OC(C)(C)C)c4ccccc34)n2)c2cccnc21
[1]
  growth: 66.3%
[2]
  growth: 72.3%
[3]
  growth: 73.7%
[4]
  growth: 102%
[5]
  growth: 77.5%
[6]
  growth: 58.7%
[7]
  growth: 79.7%
[8]
  growth: 56.8%
[9]
  growth: 50%

## N#Cc1cnc2cc(OC[C@@H](O)CO)c(NC(=O)CC3CSSC3)cc2c1Nc1ccc(OCc2cccc(F)c2)c(Cl)c1
[1]
  growth: -67.7% (active)
[2]
  growth: -68% (active)
[3]
  growth: 50.5%
[4]
  growth: -60.5% (active)
[5]
  growth: 3.6% (active)
[6]
  growth: 62.7%
[7]
  growth: -62% (active)
[8]
  growth: -46.4% (active)
[9]
  growth: -50.4% (active)

## N#C/C(=C\c1ccc(-c2ccc(Cl)cc2)o1)c1nc(-c2ccco2)cs1
[1]
  growth: 102%
[2]
  growth: 48.6%
[3]
  growth: 74.3%
[4]
  growth: 62.2%
[5]
  growth: 101%
[6]
  growth: 89.3%
[7]
  growth: 108%
[8]
  growth: 93.9%
[9]
  growth: 97.5%

## CCCCCC1CCCCN1C(=O)OCC (stereo not given)
[1]
  growth: 94.9%
[2]
  growth: 124%
[10]
  growth: 102%
[4]
  growth: 100%
[5]
  growth: 98.8%
[6]
  growth: 99.4%
[7]
  growth: 91.4%
[8]
  growth: 96.6%
[9]
  growth: 79.9%

## COc1cccc(-c2nn(-c3ccccc3)cc2-c2ccnc(NCCCNS(=O)(=O)c3ccc(Br)cc3)c2)c1
[1]
  growth: 50.9%
[2]
  growth: 66%
[3]
  growth: 21.6%
[4]
  growth: 55.7%
[5]
  growth: 48.3%
[6]
  growth: 51.1%
[7]
  growth: 41.4%
[8]
  growth: 32.1%
[9]
  growth: 23.5%

## O=C1/C(=C\C(Cl)=C/c2ccc([N+](=O)[O-])cc2)SC(=S)N1CCc1ccc(O)cc1
[1]
  growth: 0.0993% (active)
[2]
  growth: -43% (active)
[3]
  growth: -91.4% (active)
[4]
  growth: -32.7% (active)
[5]
  growth: -89.4% (active)
[6]
  growth: -70.5% (active)
[7]
  growth: -27.5% (active)
[8]
  growth: 8.16% (active)
[9]
  growth: 7.65% (active)

— PubChem BioAssay (NCI)
